CYP2C19 inh: blockers of cytochrome P450 2C19 activity – biochemical, luminescence, ADME assay, primary screen; P33261; CYP2C19 Supersomes, luciferin-H EGE luminescence, 30 min; inhibition, % at 5 µM; actives 21% (n = 96,000); AID 778, 2007;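 active means CYP2C19 inhibition above a set limit at 5 µM in the primary screen, cut at about 50% in these data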
Target sequence (P33261 whole entry, looked up): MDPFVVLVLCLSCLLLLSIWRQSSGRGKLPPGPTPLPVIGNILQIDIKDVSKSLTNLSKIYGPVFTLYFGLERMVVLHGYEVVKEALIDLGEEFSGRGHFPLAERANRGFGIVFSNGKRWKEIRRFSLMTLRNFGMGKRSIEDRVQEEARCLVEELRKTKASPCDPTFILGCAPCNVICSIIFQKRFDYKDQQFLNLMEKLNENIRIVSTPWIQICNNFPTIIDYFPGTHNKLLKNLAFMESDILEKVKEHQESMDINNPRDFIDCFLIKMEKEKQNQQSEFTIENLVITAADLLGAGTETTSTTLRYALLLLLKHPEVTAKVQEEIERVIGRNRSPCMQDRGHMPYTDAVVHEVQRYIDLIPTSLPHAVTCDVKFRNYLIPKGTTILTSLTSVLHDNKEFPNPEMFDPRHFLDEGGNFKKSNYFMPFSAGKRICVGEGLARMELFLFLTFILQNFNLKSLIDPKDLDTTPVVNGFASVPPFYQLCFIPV
CYP2C9 act: human CYP2C9 activators, primary screen, biochemical, luminescence; Cytochrome P450 2C9 (Homo sapiens), P11712; recombinant CYP2C9, luciferin-H conversion; hits give high values; factor 1 = untreated enzyme, 0 = blocked; activation factor at 5 µM; actives 1.4% (n = 96,000); AID 1024, 2008;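 active means activation factor of 2 or more for CYP2C9 at a 5 µM dose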
CYP2C19 activ: human CYP2C19 activators, primary screen, biochemical, luminescence | recombinant CYP2C19, luciferin-H EGE luminescence; hits give high values; 0 = fully inhibited enzyme, 1 = untreated enzyme | 96,000 tested, under 10 active | activation factor at 5 µM | Cytochrome P450 2C19 (Homo sapiens), P33261;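 active means activation factor of at least 2 at 5 µM in the primary screen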
CYP2C9 inhib: blockers of cytochrome P450 2C9 activity – biochemical, luminescence, ADME assay, primary screen; actives 20% (n = 96,000); P11712; CYP2C9 Supersomes, luciferin-H conversion; inhibition, % at 5 µM;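 active means blocking of liver enzyme CYP2C9 beyond about 50% at 5 µM, limit read from the data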
PostGolgi ctrl: growth inhibition of yeast control strain, primary screen, counter-screen for post-Golgi transport modulator project; efflux-deficient yeast background strain, growth absorbance A615, 16 h; inhibition, % at 10 µM; actives 5% (n = 98,000); AID 738, 2007
PostGolgi yeast: phenotypic screen on post-Golgi transport, primary screen. inhibition, % at 10 µM. AID 739, 2007. post-Golgi transport phenotypic cell assay. actives 0.9% (n = 98,000);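 further: yeast cells grown in 1536-well plates; yeast grown about 18 h at 30C before absorbance read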
Each line names hits and unclear results; the compound was inactive in the other large screens. An excerpt weighted towards active compounds, which were near 32% of everything screened. Unless noted, no stated cut-off is given here; in the data, active means inhibition above about 30%; inactive means the rest.

O=C(CCN1C(=O)COc2ccccc21)NCc1cccs1	CYP2C19 inh 84.1
COC(=O)C1CSc2[nH]c(=O)sc2C1c1ccc(O)c(OC)c1 (centres undefined)	none
O=c1[nH]nc2n1CCCCC2	none
CC(C)(Oc1ccc(-c2ccco2)cc1)C(=O)O	none
Cc1ccc(-n2c(Cn3nc(C(F)(F)F)cc3C)n[nH]c2=S)cc1	none
CCOC(=O)N1CCN(S(=O)(=O)N(C)C)CC1	none
CCC(C)Sc1nc2ccccc2n1CC(=O)O (centres undefined)	CYP2C9 inhib 88
O=C(NC(=S)N1CCCc2ccccc21)c1ccccc1	CYP2C19 inh 51
O=C(O)CCCC(=O)Nc1ccccc1C(=O)O	none
C=CCNc1ncnc2c1[nH]c1ccc(C)cc12	CYP2C9 inhib 56
COc1ccc(C2c3c(-c4ccccc4O)n[nH]c3C(=O)N2CCc2ccc(OC)c(OC)c2)cc1 (centres undefined)	CYP2C19 inh 86, CYP2C9 inhib 96
CCc1nnc(NC(=O)C2Cc3ccccc3CN2S(=O)(=O)c2cccs2)s1 (centres undefined)	CYP2C19 inh 61, CYP2C9 inhib 63
O=C(NCCC1=CCCCC1)c1ccc(=O)oc1	CYP2C19 inh 56.0
Cc1onc(-c2ccccc2)c1C(=O)Oc1cccnc1	CYP2C19 inh 51
COc1ccc(NC(=O)CSc2nccn2-c2ccccc2)c(OC)c1	CYP2C19 inh 95.1
COc1ccc(C(=O)Nn2cnc3scc(-c4cccs4)c3c2=O)c(O)c1	none (no result: CYP2C19 inh, CYP2C9 act, CYP2C19 activ, CYP2C9 inhib)
O=C(COc1ncnc2c(Cl)cc(Cl)cc12)NCCC1=CCCCC1	none
N#CC1=C(N)C(C#N)(C#N)C(c2cccnc2)C2CCCC=C12 (centres undefined)	none
O=C(c1ccc2c3c(cccc13)CC2)N1CCOCC1	CYP2C9 act 2.1
c1ccc(Oc2cccc(OCCCCSc3ncccn3)c2)cc1	CYP2C9 inhib 51
Cc1ccnc(NS(=O)(=O)c2ccc(N=CC3=C(O)CC(C)(C)CC3=O)cc2)n1	none
Cc1cc(C)c2[nH]c(=O)c(C(c3nnnn3CC3CCCO3)N3CCCC(C)C3)cc2c1 (centres undefined)	none
COc1ccc(N2CCN(CCNC(=O)Nc3ccc(Cl)cc3)CC2)cc1	none
COc1ccc(N2CCC(CNC(=O)Nc3ccc(OC)cc3OC)C2)cc1 (centres undefined)	CYP2C19 inh 62
CCOC(=O)C1CCN(C(=O)COc2ccc(Cl)cc2C)CC1	CYP2C19 inh 83.2
Cc1cccc(C2=N/C(=C\c3cccnc3)C(=O)O2)c1	none
CCn1c(SCC(=O)c2ccc(C)cc2)nnc1-c1ccncc1	none
Cc1onc(-c2ccccc2)c1C(=O)Nc1ccc2c(c1)OCO2	CYP2C19 inh 99, CYP2C9 inhib 79
CCOC(=O)C(C)Oc1c(Br)cc(C2NC(=O)NC(C)=C2C(C)=O)cc1OCC (centres undefined)	CYP2C19 inh 57.9, CYP2C9 inhib 55.1
N#CCCN(C(=O)Nc1ccccc1)c1ccccc1	CYP2C19 inh 59.9
Cc1ccc(C)c(NC(=O)Cn2nc(-c3ccccc3)nc2-c2ccccc2)c1	none
CCOC(=O)CSc1nc2ccccc2c(=O)n1Cc1ccco1	none
COc1ccccc1CNC(=O)CCn1c(=O)oc2ccccc21	CYP2C19 inh 72
Cc1ccc(S(=O)(=O)Nc2ccc3c(c2)nc(CN2CCCC2)n3C)cc1	none
Cc1ccc(NC(=S)N2CCC(c3nc4ccccc4s3)CC2)cc1C	none
Cc1cccc(-n2nnc(C(=O)NCc3ccccn3)c2N)c1	none
CC(C)CC(=O)Nc1ccccc1-c1nnn(CC(=O)N2CCOCC2)n1	none
O=C(CSc1nc2ccccc2c(=O)n1Cc1ccco1)N1CCN(c2ccccc2)CC1	PostGolgi ctrl 36
CCOc1cc(N2CCOCC2)c(OCC)cc1NC(=O)COC(=O)CCc1c[nH]c2ccccc12	none
COc1ccc(C(=O)N2c3cc4c(cc3C(C)=CC2(C)C)OCO4)cc1	CYP2C19 inh 91.5, CYP2C9 inhib 95.4

Screening results (PubChem BioAssay)
